AMA1 RON2 block: disrupts binding of P. falciparum AMA1 to RON2; Potency, µM (doses to about 58.2 µM), most hits filed as inhibitors; AlphaScreen AMA1-biotinylated RON2 peptide binding; 0.2% of 360,000 active; AID 720542; also: nearly all actives have a fitted effect of over 45% in size
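AMA1 (3D7) with his tag at 25 nM final met compounds first, then biotinylated RON2 peptide at 25 nM; detection used donor plus acceptor beads, 10 µg/mL apiece, read by AlphaScreen after 30 min at room temperature.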
Vaccinia Venus: vaccinia inhibition (Venus reporter); Vaccinia virus Venus reporter expression, fluorescence; Potency, µM (highest dose often 36.5 µM), usual class: inhibitors; 0.46% of 330,000 active; calls by dose curve; tested in A549 cells; also: nearly all actives have a fitted effect of over 30% in size
Vaccinia mCherry: inhibitors of vaccinia virus infection (mCherry reporter signal); Vaccinia virus mCherry reporter infection, fluorescence; Potency, µM (titrated, usually from 36.5 µM), actives largely listed as inhibitors; 0.63% of 310,000 active; AID 720579; calls by dose curve; tested in A549 cells; also: nearly all actives have a fitted effect of over 35% in size
AmpC inh no detg: AmpC beta-lactamase inhibition without detergent | P00811 | AmpC nitrocefin hydrolysis, absorbance 480 nm, 0.0001% Triton | Potency, µM (highest dose often 57.1 µM), usual class: inhibitors | 0.52% of 330,000 active; also: nearly all actives have a fitted effect of over 20% in size
Target sequence (P00811 whole entry, looked up): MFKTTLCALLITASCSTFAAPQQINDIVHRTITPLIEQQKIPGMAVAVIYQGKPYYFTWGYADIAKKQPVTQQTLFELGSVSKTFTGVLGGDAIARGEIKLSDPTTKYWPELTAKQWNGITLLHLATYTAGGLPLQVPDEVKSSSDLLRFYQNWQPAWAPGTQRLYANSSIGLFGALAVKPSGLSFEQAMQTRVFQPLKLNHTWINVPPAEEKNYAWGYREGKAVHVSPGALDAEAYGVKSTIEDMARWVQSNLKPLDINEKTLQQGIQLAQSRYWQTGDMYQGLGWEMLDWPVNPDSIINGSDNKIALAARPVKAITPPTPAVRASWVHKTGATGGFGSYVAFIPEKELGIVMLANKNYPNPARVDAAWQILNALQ
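AmpC (5.3 nM in the dispensed reagent) in 20 mM phosphate pH 7.0 with 0.01% (detergent screen) or 0.0001% Triton X-100 was preincubated with compounds for 15 min at room temperature. Nitrocefin was then added from an 800 uM solution, and hydrolysis was followed at 480 nm.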
AmpC detergent: AmpC beta-lactamase inhibition with detergent present; AmpC hydrolysis of nitrocefin, absorbance 480 nm, 0.01% Triton; P00811; AID 485294; Potency, µM (titrated, usually from 114 µM), hits mostly inhibitors; 0.041% of 370,000 active; also: nearly all actives have a fitted effect of over 25% in size
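AmpC (5.3 nM in the dispensed reagent) in 20 mM phosphate pH 7.0 with 0.01% (detergent screen) or 0.0001% Triton X-100 was preincubated with compounds for 15 min at room temperature. Nitrocefin was then added from an 800 uM solution, and hydrolysis was followed at 480 nm.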
SARS PLP yeast: blocks SARS-CoV papain-like protease in a yeast assay; S. cerevisiae expressing SARS-CoV PLpro, growth rescue; Potency, µM (titrated, usually from 32.9 µM), actives largely listed as activators; 0.19% of 330,000 active; AID 485353; calls by dose curve; also: nearly all actives have a fitted effect of over 55% in size
Each line names hits and unclear results; the compound was inactive in the other large screens. Rows were chosen to be rich in hits. Some 1.4% of all compounds tested hit in one or more screens of this group. Unless noted, calls follow the shape of the dose curve; as a rule, active = well fitted curve in the direction sought with a large enough effect; inconclusive = small, poorly fitted or top-dose-only effect, or another doubt; inactive = no such curve, though single readings can be large; an effect the other way counts as inactive or inconclusive.

Cc1ccc(NC(=S)N/N=C/c2ccc([N+](=O)[O-])s2)cc1	Vaccinia Venus inconclusive, Vaccinia mCherry 10µM, AmpC detergent inconclusive
CC(=O)N1CCN(c2nc3cc(C)ccc3cc2CN(C(=O)c2cccc3ccccc23)C2CC2)CC1	none (no result: AMA1 RON2 block, AmpC inh no detg, AmpC detergent, SARS PLP yeast)
Cc1cc(C)c2nc(N3CCCC(C(=O)NCc4ccccc4F)C3)sc2c1 (stereo not drawn)	none (no result: AMA1 RON2 block, AmpC inh no detg, SARS PLP yeast)
CCc1ccc(-c2nc3c(=O)n(C)c(=O)nc-3n(CC)n2)cc1	Vaccinia Venus 11.2µM, Vaccinia mCherry 5.62µM (no result: AMA1 RON2 block, AmpC inh no detg, AmpC detergent, SARS PLP yeast)
CCN1C(=O)C(=O)c2cc(C)ccc21	SARS PLP yeast 11.2µM (no result: AmpC detergent)
Cc1ccc(S(=O)(=O)c2cc(OC(=O)c3ccco3)ccc2OC(=O)c2ccco2)cc1	AmpC inh no detg 13µM
CCOC(=O)C(C(C)=O)C(c1ccc(OC)cc1)C(C(C)=O)C(=O)OCC (stereo not drawn)	none (no result: Vaccinia mCherry)
CN(C(=O)CCN1C(=O)/C(=C/c2ccc(F)cc2)SC1=S)C1CCS(=O)(=O)C1 (stereo not drawn)	Vaccinia Venus 11.2µM, Vaccinia mCherry inconclusive (no result: AmpC inh no detg, AmpC detergent, SARS PLP yeast)
CC(C)c1c(C(=O)N2CCCCC2c2cccnc2)cnn1-c1nccc(-c2cccs2)n1 (stereo not drawn)	Vaccinia mCherry inconclusive (no result: AMA1 RON2 block, AmpC inh no detg, AmpC detergent, SARS PLP yeast)
Cc1cc(C)n(CC(=O)N2CCC(n3c(C(C)C)nc4cccnc43)CC2)n1	none (no result: AMA1 RON2 block, AmpC inh no detg, AmpC detergent, SARS PLP yeast)
Cc1ccn2c(C(=O)CSc3ccccc3Cl)c(C)nc2c1	AmpC inh no detg 0.316µM (no result: Vaccinia mCherry)
Cc1cc(C)cc(NC(=O)COC(=O)COc2cccc3c2OC(C)(C)C3)c1	AmpC inh no detg 35.5µM, AmpC detergent inconclusive
O=C(CSCc1ccccc1)NNC(=S)Nc1cccc(Cl)c1Cl	AmpC inh no detg 0.159µM, AmpC detergent inconclusive (no result: Vaccinia mCherry)
CCOC(=O)C(C)C(C)=O (stereo not drawn)	Vaccinia Venus inconclusive, Vaccinia mCherry 0.316µM
CC(=O)OCC1=C(C(=O)O)N2C(=O)[C@@H](NC(=O)Cc3cccs3)[C@H]2SC1	AmpC inh no detg 8.9µM, AmpC detergent 7.1µM
COc1ccc(NC(=O)Cn2nc(C)c3c(C)n(-c4ccccc4)nc3c2=O)cc1OC	none (no result: AMA1 RON2 block, AmpC inh no detg, SARS PLP yeast)
COc1c2ccccc2nc2ccccc12	none
COc1ccc(N=c2nc(-c3ccccc3)n(-c3ccc(C)cc3)s2)cc1	Vaccinia Venus inconclusive, Vaccinia mCherry 11.2µM (no result: AMA1 RON2 block, AmpC inh no detg, AmpC detergent, SARS PLP yeast)
COc1ccc(NC(=O)Cc2c[nH]c3ccccc23)cc1S(=O)(=O)N1CCCCC1	AmpC inh no detg 14.1µM
COc1cc(CNCc2cc3cc(C)ccc3nc2-c2ccc(F)cc2)cc(OC)c1OC	none (no result: AMA1 RON2 block, AmpC inh no detg, AmpC detergent, SARS PLP yeast)
Cc1ccc(O)c(/C=N/NC(=O)C2=NNC(c3ccccc3)(c3ccccc3)C2)c1	SARS PLP yeast 6.3µM (no result: AMA1 RON2 block, Vaccinia Venus, Vaccinia mCherry)
Cc1ccc(-c2nc3c(=O)n(C)c(=O)nc-3n(C)n2)cc1	Vaccinia Venus 0.891µM, Vaccinia mCherry 2.82µM (no result: AMA1 RON2 block, AmpC inh no detg, AmpC detergent, SARS PLP yeast)
O=C(NCc1cccs1)c1nc2c(nnn2Cc2ccccc2Cl)c(=O)[nH]1	Vaccinia Venus 7.08µM, Vaccinia mCherry inconclusive
O=C(NNC(=O)c1ccc2ccccc2n1)c1ccc(O)cc1	none (no result: Vaccinia Venus, Vaccinia mCherry)
COc1ccccc1N1CCN(c2nc(CNC(=O)C3CC34CCCC4)nc3ccccc23)CC1 (stereo not drawn)	none (no result: AMA1 RON2 block, AmpC inh no detg, AmpC detergent, SARS PLP yeast)
O=Nc1c(O)[nH]c2ccc(Cl)c(Cl)c12	Vaccinia Venus inconclusive, Vaccinia mCherry 14µM (no result: AmpC inh no detg, AmpC detergent, SARS PLP yeast)
CCCCNC(=O)CCCn1c(=O)c2ccccc2n(Cc2cccc(Cl)c2)c1=O	none (no result: AMA1 RON2 block, AmpC inh no detg, SARS PLP yeast)
COc1ccc(-c2nnc(SCC(=O)NC3CCCC3)nc2-c2ccc(OC)c(OC)c2)cc1OC	none (no result: AMA1 RON2 block, AmpC inh no detg, SARS PLP yeast)
O=[N+]([O-])c1ccc(Nc2nc(N/N=C/c3cccc(F)c3)nc(N3CCCC3)n2)cc1	none
CCOc1cccc(/C=N/NC(=S)Nc2ccccc2[N+](=O)[O-])c1O	none (no result: Vaccinia Venus, Vaccinia mCherry)
O=[N+]([O-])c1ccccc1NC(=S)N/N=C/c1ccc(O)c(O)c1	Vaccinia mCherry inconclusive, AmpC inh no detg 4.47µM
CCOC(=O)c1c(N)sc2c1CCC(C)C2 (stereo not drawn)	none (no result: Vaccinia mCherry)
Cc1cccc2cc3c(N)c(C(=O)Nc4ccc(N5CCOCC5)cc4)sc3nc12	none
Cc1ccsc1CN1CCc2nnc(CCNC(=O)c3ccc(F)cc3)n2CC1	none (no result: AMA1 RON2 block, AmpC inh no detg, AmpC detergent, SARS PLP yeast)
OC(c1cc(-c2ccc(C(F)(F)F)cc2)nc(C(F)(F)F)c1)C1CCCCN1 (stereo not drawn)	Vaccinia Venus 11µM, Vaccinia mCherry inconclusive
CC(=O)NC(c1ccco1)c1cc(Br)c2cccnc2c1O (stereo not drawn)	none (no result: AMA1 RON2 block, Vaccinia Venus, Vaccinia mCherry)
CCC1COCCS(=O)(=O)N1Cc1ccc(Cl)cc1 (stereo not drawn)	none
CC#CCOC(=O)c1c(C)nc2sc3c(c2c1N)CC[C@@H](O)C3	Vaccinia Venus 3.55µM, Vaccinia mCherry inconclusive (no result: AMA1 RON2 block, AmpC inh no detg, AmpC detergent, SARS PLP yeast)
Cc1ccc(CN2CCN(/N=C\C=C\c3ccccc3)CC2)cc1	AMA1 RON2 block 12.6µM
COc1ccc(C(=O)NNC(=O)c2ccc3ccccc3n2)cc1	Vaccinia Venus inconclusive, Vaccinia mCherry 11.2µM
CN(C)c1ccc(-n2cccc2)cc1	AMA1 RON2 block 20µM
COc1ccc(NC(=O)Cc2c[nH]c3ccccc23)cc1S(=O)(=O)N1CCOCC1	none
O=C(Nc1ccc(F)cc1)c1nc[nH]c1C(=O)O	AMA1 RON2 block 14µM (no result: Vaccinia Venus, Vaccinia mCherry)
N=C1C(c2nc3ccccc3s2)=C(O)CN1NC(=O)c1c[nH]c2ccccc12	AmpC inh no detg 16µM

Screens deposited in PubChem BioAssay by National Center for Advancing Translational Sciences (NCATS).
